Measured values: PubChem BioAssay AID1159580 (chemical genetic matrix, 2015)
About 2,000 (36%) of roughly 5,500 compounds were called active. About 18% were inconclusive and are not listed. Rule as the data show it: active = normalized growth mostly below about 0.91 (no sharp cut-off); inconclusive = no clear call, values can overlap the other calls; inactive = mostly above about 0.92. This is one part of the list.

Assay: chemical genetic growth profiling, strain panel (AID 1159580);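 also: tested at 20 µM; growth read once vehicle control cultures reached saturation at 30 °C; 1 = growth at the plate median or of vehicle wells; lower values mean less growth of the strain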
Details: S. cerevisiae deletion strains, growth OD

Measured: normalized growth

CC1CCN(CC[C@H]2CCCN2S(=O)(=O)c2cccc(O)c2)CC1
inactive: locus YAL040C, strain CLN3, stronger effect = lower value 0.99 | locus YCL061C, strain MRC1 (second series), stronger effect = lower value 1 | locus YDR363W, strain ESC2, stronger effect = lower value 0.986 | locus YER002W, strain NOP16, stronger effect = lower value 0.989 | locus YGR078C, strain PAC10, stronger effect = lower value 1.02 | locus YMR263W, strain SAP30, stronger effect = lower value 1 | locus YMR307W, strain GAS1, stronger effect = lower value 1.03 | locus YNL128W, strain TEP1, stronger effect = lower value 1.01 | locus YNL175C, strain NOP13, stronger effect = lower value 1.01 | locus YNL197C, strain WHI3, stronger effect = lower value 1.01 | locus YNL224C, strain SQS1, stronger effect = lower value 1 | locus YNL322C, strain KRE1, stronger effect = lower value 0.984 | locus YOR083W, strain WHI5 (second series), stronger effect = lower value 1.03
